Records with an inconclusive call do not appear. The source made the active and inactive calls. Calls follow the shape of the dose curve; as a rule, active = well fitted curve in the direction sought with a large enough effect in the repeat runs; inconclusive = weak or mixed curves; inactive = no such curve, though single readings can be large; an effect the other way counts as inactive or inconclusive.
Key:
[1] = A CellTox Green Cytotoxicity Assay to monitor cytotoxicity in HepG2 cells - 0 hour (AID 1224882); also: nearly all actives have a fitted effect of over 35% in size
How it was run: (§1)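 Continuous culture of HepG2 cells with a membrane-impermeant DNA dye; rising fluorescence marks dead cells. Compound exposure lasted up to 40 h at 37 C, with reads every 8 h from 0 h.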

[2] = A CellTox Green Cytotoxicity Assay to monitor cytotoxicity in HepG2 cells - 32 hour (AID 1224883); also: nearly all actives have a fitted effect of over 50% in size
How it was run: as §1

[3] = A CellTox Green Cytotoxicity Assay to monitor cytotoxicity in HEK293 cells - 8 hour (AID 1224884); also: nearly all actives have a fitted effect of over 35% in size
How it was run: (§2)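 Each value comes from one timepoint of a single continuous run in which HEK293 cells with CellTox Green were exposed to compound for up to 40 h at 37 C, dye fluorescence rising with cell death.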

[4] = qHTS RealTime-Glo MT Cell Viability Assay in HepG2 cells - 16 hour (AID 1224885); also: nearly all actives have a fitted effect of over 50% in size
How it was run: (§3)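 Real-time, nonlytic viability: 600 HepG2 cells/well mixed with NanoLuc enzyme plus prosubstrate; 5 h settle, compound (DMSO) added by pintool; luminescence monitored over 40 h at 37 C.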

[5] = qHTS RealTime-Glo MT Cell Viability Assay in HEK293 cells - 24 hour (AID 1224886); also: top concentration of the series differs between compounds; nearly all actives have a fitted effect of over 50% in size
How it was run: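 Cells + reagent dispensed (600 cells/well, HEK293) → 5 h at 37 C/5% CO2 → 23 nL compound in DMSO pinned → 40 h at 37 C → luminescence read at 0, 8, 16, 24, 32, 40 h.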

[6] = qHTS RealTime-Glo MT Cell Viability Assay in HEK293 cells - 8 hour (AID 1224887); also: top concentration of the series differs between compounds; nearly all actives have a fitted effect of over 50% in size
How it was run: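 qHTS format; HEK293 cells with NanoLuc/prosubstrate reagent, 37 C/5% CO2 for 5 h pre-dosing; compounds 23 nL in DMSO; luminescence at each time point reflects viable cells.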

[7] = A CellTox Green Cytotoxicity Assay to monitor cytotoxicity in HEK293 cells - 16 hour (AID 1224888); also: nearly all actives have a fitted effect of over 35% in size
How it was run: as §2

[8] = qHTS RealTime-Glo MT Cell Viability Assay in HepG2 cells - 0 hour (AID 1224889); also: nearly all actives have a fitted effect of over 50% in size
How it was run: as §3

[9] = A CellTox Green Cytotoxicity Assay to monitor cytotoxicity in HepG2 cells - 8 hour (AID 1224890); also: nearly all actives have a fitted effect of over 45% in size
How it was run: as §1

[10] = qHTS assay to identify small molecule antagonists of the estrogen receptor alpha (ER-alpha) signaling pathway using the BG1 cell line in the presence of 0.1 nM 17-beta-estradiol - cell viability counter screen (AID 1259241); also: nearly all actives have a fitted effect of over 40% in size
How it was run: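 CellTiter-Fluor read (30 min, 37C) on ER-alpha/ERE-luc VM7Luc4E2 cells; 22 hr compound treatment; agonist 0.1 nM E2 final; same-well multiplex.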
% is scaled to controls: 0 for no effect and ±100 for the full control effect.

COC(=O)c1c(C(F)F)nc(C(F)(F)F)c(C2=NCCS2)c1CC(C)C
inactive: outcome [1] | Potency [2] | Potency [3] | Potency [4] | Potency [5] | Potency [6] | Potency [7] | Potency [8] | Potency [9] | outcome [10]

CC1(C)CON(Cc2ccccc2Cl)C1=O
inactive: outcome [1] | Potency [2] | Potency [3] | Potency [4] | Potency [5] | Potency [6] | Potency [7] | Potency [8] | Potency [9]

CN(N=O)C(N)=O
inactive: outcome [1] | Potency [2] | Potency [3] | Potency [4] | Potency [5] | Potency [6] | Potency [7] | Potency [8] | Potency [9] | outcome [10]

Cc1cc(C)nc(Nc2ccccc2)n1
inactive: outcome [1] | Potency [2] | Potency [3] | Potency [4] | Potency [5] | Potency [6] | Potency [7] | Potency [8] | Potency [9]

CCN(CC)c1nc(C)cc(OP(=S)(OC)OC)n1
inactive: outcome [1] | Potency [2] | Potency [3] | Potency [4] | Potency [5] | Potency [6] | Potency [7] | Potency [8] | Potency [9]

O=C(Oc1ccc(Br)cc1)N1CCN2CCC1CC2
inactive: outcome [1] | Potency [2] | Potency [3] | Potency [4] | Potency [5] | Potency [6] | Potency [7] | Potency [8] | Potency [9]

N#CCNCC#N
inactive: outcome [1] | Potency [2] | Potency [3] | Potency [4] | Potency [5] | Potency [6] | Potency [7] | Potency [8] | Potency [9] | outcome [10]

O=C1CN2CCOC2(c2ccccc2Cl)c2cc(Cl)ccc2N1 (stereo not given)
inactive: outcome [1] | Potency [2] | Potency [3] | Potency [4] | Potency [5] | Potency [6] | Potency [7] | Potency [8] | Potency [9]

CCC1(c2ccccc2)C(=O)NC(=O)NC1=O
inactive: outcome [1] | Potency [2] | Potency [3] | Potency [4] | Potency [5] | Potency [6] | Potency [7] | Potency [8] | Potency [9]

ClC(Cl)(Cl)C(Cl)(Cl)Cl
inactive: outcome [1] | Potency [2] | Potency [3] | Potency [4] | Potency [5] | Potency [6] | Potency [7] | Potency [8] | Potency [9] | outcome [10]

CNC(=O)Oc1cccc(C(C)C)c1
inactive: outcome [1] | Potency [2] | Potency [3] | Potency [4] | Potency [5] | Potency [6] | Potency [7] | Potency [8] | Potency [9]

CCS(=O)(=O)C(C)(C)S(=O)(=O)CC
inactive: outcome [1] | Potency [2] | Potency [3] | Potency [4] | Potency [5] | Potency [6] | Potency [7] | Potency [8] | Potency [9] | outcome [10]

OC(c1ccc(F)cc1)(c1cncnc1)c1ccccc1Cl (stereo not given)
inactive: outcome [1] | Potency [2] | Potency [3] | Potency [4] | Potency [5] | Potency [6] | Potency [7] | Potency [8] | Potency [9]

N#CC(O)c1ccccc1 (stereo not given)
inactive: outcome [1] | Potency [2] | Potency [3] | Potency [4] | Potency [5] | Potency [6] | Potency [7] | Potency [8] | Potency [9]

CNC(=O)Oc1ccccc1C1OCCO1
inactive: outcome [1] | Potency [2] | Potency [3] | Potency [4] | Potency [5] | Potency [6] | Potency [7] | Potency [8] | Potency [9] | outcome [10]

COP(N)(=S)Oc1ccccc1C(=O)OC(C)C (stereo not given)
inactive: outcome [1] | Potency [2] | Potency [3] | Potency [4] | Potency [5] | Potency [6] | Potency [7] | Potency [8] | Potency [9] | outcome [10]

COC(=O)COc1ccc(Cl)cc1Cl
inactive: outcome [1] | Potency [2] | Potency [3] | Potency [4] | Potency [5] | Potency [6] | Potency [7] | Potency [8] | Potency [9] | outcome [10]

CC1=C(C(=O)O)N2C(=O)[C@@H](N)[C@H]2SC1
inactive: cytotoxicity [1] -6.07% [at 15.8 µM] | cytotoxicity increase [2] -8.31% [at 15.8 µM] | cytotoxicity increase [3] -10.6% [at 15.8 µM] | activity change, negative = cytotoxic [4] 0.0678% [at 15.8 µM] | activity change, negative = cytotoxicity [5] -0.764% [at 15.8 µM] | activity change, negative = cytotoxicity [6] -0.746% [at 15.8 µM] | activity change [7] -1.57% [at 15.8 µM, hits give high values] | activity change, negative = cytotoxicity [8] -0.386% [at 15.8 µM] | cytotoxicity increase [9] -7.33% [at 15.8 µM]

CCOC(=O)C1(c2ccccc2)CCN(CCc2ccc(N)cc2)CC1
inactive: outcome [1] | Potency [2] | Potency [3] | Potency [4] | Potency [5] | Potency [6] | Potency [7] | Potency [8] | Potency [9]

CC(=O)CC(c1ccc(Cl)cc1)c1c(O)c2ccccc2oc1=O (stereo not given)
inactive: outcome [1] | Potency [2] | Potency [3] | Potency [4] | Potency [5] | Potency [6] | Potency [7] | Potency [8] | Potency [9] | outcome [10]

CCNc1nc(NC(C)C)nc(OC)n1
inactive: outcome [1] | Potency [2] | Potency [3] | Potency [4] | Potency [5] | Potency [6] | Potency [7] | Potency [8] | Potency [9] | outcome [10]

CCCCN(CCCCO)N=O
inactive: outcome [1] | Potency [2] | Potency [3] | Potency [4] | Potency [5] | Potency [6] | Potency [7] | Potency [8] | Potency [9]

N#Cc1ccncc1
inactive: outcome [1] | Potency [2] | Potency [3] | Potency [4] | Potency [5] | Potency [6] | Potency [7] | Potency [8] | Potency [9]

CC(N)=S
inactive: outcome [1] | Potency [2] | Potency [3] | Potency [4] | Potency [5] | Potency [6] | Potency [7] | Potency [8] | Potency [9]

OCCSCSCCO
inactive: outcome [1] | Potency [2] | Potency [3] | Potency [4] | Potency [5] | Potency [6] | Potency [7] | Potency [8] | Potency [9] | outcome [10]

C[C@]12CC[C@H]3[C@@H](CCC4=CC(=O)CC[C@@]43C)[C@@H]1CC[C@@H]2C(=O)O
inactive: outcome [1] | Potency [2] | Potency [3] | Potency [4] | Potency [5] | Potency [6] | Potency [7] | Potency [8] | Potency [9]

Source: PubChem BioAssay (Tox21)
